Experimental data from the supplement of paper PMC8975748.
Structures can show the parent of a compound that is named as a salt.

Assays:
[1] = test system: Saccharomyces cerevisiae BY4741 SeMeCo community; assay: z-score of prototroph abundance vs DMSO median; higher = larger share of this subpopulation than in DMSO controls; details: 10 µM; 24 h; SM minimal medium; subpopulation (auxotrophy): Prototroph
Procedure, shortened: (§1)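 Automated confocal microscopy of paraformaldehyde-fixed cells was used to follow a Saccharomyces cerevisiae BY4741 community carrying four plasmids, each restoring one auxotrophy and encoding a distinct fluorescent protein. The community was pre-grown overnight to OD600 1.0, diluted to 0.3, and added at 70 µl to 384-well plates acoustically predosed with library drugs (10 µM final) for 24 h of growth in minimal SM medium. Single-auxotroph fluorescent strains set thresholds and autofluorescence correction, and each subpopulation's abundance was scored as a z-score against the vehicle-well median.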

[2] = test system: Saccharomyces cerevisiae BY4741 SeMeCo community; assay: z-score of subpopulation abundance vs DMSO median, subpopulation auxotrophic for M; higher = larger share of this subpopulation than in DMSO controls; details: 10 µM; 24 h; SM minimal medium; subpopulation (auxotrophy): M
Procedure, shortened: as §1

[3] = test system: Saccharomyces cerevisiae BY4741 SeMeCo community; assay: z-score of subpopulation abundance vs DMSO median, subpopulation auxotrophic for L; higher = larger share of this subpopulation than in DMSO controls; details: 10 µM; 24 h; SM minimal medium; subpopulation (auxotrophy): L
Procedure, shortened: as §1

[4] = test system: Saccharomyces cerevisiae BY4741 SeMeCo community; assay: z-score of subpopulation abundance vs DMSO median, subpopulation auxotrophic for U; higher = larger share of this subpopulation than in DMSO controls; details: 10 µM; 24 h; SM minimal medium; subpopulation (auxotrophy): U
Procedure, shortened: as §1

[5] = test system: Saccharomyces cerevisiae BY4741 SeMeCo community; assay: z-score of subpopulation abundance vs DMSO median, subpopulation auxotrophic for LU; higher = larger share of this subpopulation than in DMSO controls; details: 10 µM; 24 h; SM minimal medium; subpopulation (auxotrophy): LU
Procedure, shortened: as §1

[6] = test system: Saccharomyces cerevisiae BY4741 SeMeCo community; assay: z-score of subpopulation abundance vs DMSO median, subpopulation auxotrophic for LM; higher = larger share of this subpopulation than in DMSO controls; details: 10 µM; 24 h; SM minimal medium; subpopulation (auxotrophy): LM
Procedure, shortened: as §1

[7] = test system: Saccharomyces cerevisiae BY4741 SeMeCo community; assay: z-score of subpopulation abundance vs DMSO median, subpopulation auxotrophic for UM; higher = larger share of this subpopulation than in DMSO controls; details: 10 µM; 24 h; SM minimal medium; subpopulation (auxotrophy): UM
Procedure, shortened: as §1

[8] = test system: Saccharomyces cerevisiae BY4741 SeMeCo community; assay: z-score of subpopulation abundance vs DMSO median, subpopulation auxotrophic for HL; higher = larger share of this subpopulation than in DMSO controls; details: 10 µM; 24 h; SM minimal medium; subpopulation (auxotrophy): HL
Procedure, shortened: as §1

[9] = test system: Saccharomyces cerevisiae BY4741 SeMeCo community; assay: z-score of subpopulation abundance vs DMSO median, subpopulation auxotrophic for HLU; higher = larger share of this subpopulation than in DMSO controls; details: 10 µM; 24 h; SM minimal medium; subpopulation (auxotrophy): HLU
Procedure, shortened: as §1

[10] = test system: Saccharomyces cerevisiae BY4741 SeMeCo community; assay: z-score of subpopulation abundance vs DMSO median, subpopulation auxotrophic for HLM; higher = larger share of this subpopulation than in DMSO controls; details: 10 µM; 24 h; SM minimal medium; subpopulation (auxotrophy): HLM
Procedure, shortened: as §1

[11] = test system: Saccharomyces cerevisiae BY4741 SeMeCo community; assay: z-score of subpopulation abundance vs DMSO median, subpopulation auxotrophic for HUM; higher = larger share of this subpopulation than in DMSO controls; details: 10 µM; 24 h; SM minimal medium; subpopulation (auxotrophy): HUM
Procedure, shortened: as §1

[12] = test system: Saccharomyces cerevisiae BY4741 SeMeCo community; assay: z-score of subpopulation abundance vs DMSO median, subpopulation auxotrophic for LUM; higher = larger share of this subpopulation than in DMSO controls; details: 10 µM; 24 h; SM minimal medium; subpopulation (auxotrophy): LUM
Procedure, shortened: as §1

[13] = test system: Saccharomyces cerevisiae BY4741 SeMeCo community; assay: z-score of subpopulation abundance vs DMSO median, subpopulation auxotrophic for HLUM; higher = larger share of this subpopulation than in DMSO controls; details: 10 µM; 24 h; SM minimal medium; subpopulation (auxotrophy): HLUM
Procedure, shortened: as §1

[14] = test system: Saccharomyces cerevisiae BY4741 SeMeCo community; assay: z-score of subpopulation abundance vs DMSO median, subpopulation auxotrophic for H; higher = larger share of this subpopulation than in DMSO controls; details: 10 µM; 24 h; SM minimal medium; subpopulation (auxotrophy): H
Procedure, shortened: as §1

[15] = test system: Saccharomyces cerevisiae BY4741 SeMeCo community; assay: z-score of subpopulation abundance vs DMSO median, subpopulation auxotrophic for HM; higher = larger share of this subpopulation than in DMSO controls; details: 10 µM; 24 h; SM minimal medium; subpopulation (auxotrophy): HM
Procedure, shortened: as §1

[16] = test system: Saccharomyces cerevisiae BY4741 SeMeCo community; assay: z-score of subpopulation abundance vs DMSO median, subpopulation auxotrophic for HU; higher = larger share of this subpopulation than in DMSO controls; details: 10 µM; 24 h; SM minimal medium; subpopulation (auxotrophy): HU
Procedure, shortened: as §1

Row | Structure (SMILES) | z-score of prototroph abundance [1] | z-score of subpopulation abundance [2] | z-score of subpopulation abundance [3] | z-score of subpopulation abundance [4] | z-score of subpopulation abundance [5] | z-score of subpopulation abundance [6] | z-score of subpopulation abundance [7] | z-score of subpopulation abundance [8] | z-score of subpopulation abundance [9] | z-score of subpopulation abundance [10] | z-score of subpopulation abundance [11] | z-score of subpopulation abundance [12] | z-score of subpopulation abundance [13] | z-score of subpopulation abundance [14] | z-score of subpopulation abundance [15] | z-score of subpopulation abundance [16]
1 | CC1CCc2cc(F)cc3c(=O)c(C(=O)O)cn1c23 (configuration not stated) [Flumequine] | 1.18 | -1.12 | -0.69 | 0.29 | -0.58 | -1.29 | -1.16 | -0.81 | 0.18 | -0.73 | -0.88 | -0.22 | 0.55 | – | – | –
2 | O=c1c(-c2ccc(O)cc2)coc2c([C@@H]3O[C@H](CO)[C@@H](O)[C@H](O)[C@H]3O)c(O)ccc12 [Puerarin] | -0.2 | 0.72 | -0.61 | 0.36 | -0.47 | – | 0.39 | 0.23 | 0.12 | 1.18 | -0.25 | -1.14 | -0.33 | 0.2 | 1.09 | 0.41
3 | C=CC(C)(O)CCC=C(C)C (configuration not stated) [Linalool] | -0.57 | 0.32 | -0.24 | 1.02 | 0.53 | -0.19 | 0.7 | – | -0.06 | -0.24 | -0.24 | -0.39 | -0.32 | -0.37 | -0.25 | 0.69
4 | CCN(CC)CCOCCOC(=O)C1(c2ccccc2)CCCC1 [Pentoxyverine Citrate] | – | -0.67 | -0.03 | 0.17 | 0.06 | – | – | -0.72 | -0.39 | -0.05 | -1.14 | -0.26 | -0.26 | -0.71 | -0.96 | -0.94
5 | CC(=O)C1C(=O)C=C(C)OC1=O (configuration not stated) [Sodium dehydroacetate] | -1.07 | 0.37 | 1.59 | 1.63 | 2.06 | 0.56 | 0.54 | 0.4 | 1.27 | 0.13 | -0.21 | 1.14 | 1.61 | -1.35 | 0.2 | 0.24
6 | C[C@H]1COc2c(N3CCN(C)CC3)c(F)cc3c(=O)c(C(=O)O)cn1c23 [Levofloxacin] | 1.06 | 0 | -0.45 | -0.46 | -0.77 | – | – | – | -0.56 | -1.03 | -0.88 | – | -0.96 | -0.42 | -0.49 | -0.62
7 | CO/N=C(\C(=O)N[C@@H]1C(=O)N2C(C(=O)[O-])=C(C[N+]3(C)CCCC3)CS[C@H]12)c1csc(N)n1 [Cefepime Dihydrochloride Monohydrate] | -0.67 | 0.62 | 0.49 | – | 0.05 | 0.72 | – | 0.83 | 0.65 | 0.34 | 0.6 | 1.06 | 0.19 | 0.4 | 1.14 | -0.45
8 | CO/N=C(\C(=O)N[C@@H]1C(=O)N2C(C(=O)O)=CCS[C@H]12)c1csc(N)n1 [Ceftizoxime sodium] | 0.46 | 1.04 | -1.5 | -0.03 | -0.54 | -0.65 | 0.12 | -0.66 | -0.33 | -0.22 | 0.09 | -1.27 | -0.48 | -1.54 | -0.06 | -0.68
9 | CC(=O)OCC1=C(C(=O)O)N2C(=O)C(NC(=O)CSC(=NC(C)C)NC(C)C)C2SC1 (configuration not stated) [Cefathiamidine] | 0.65 | -0.3 | -0.86 | – | -0.47 | -1.11 | 0.84 | -1.06 | -1.21 | -1.16 | 0.21 | -0.68 | -1.54 | -0.66 | – | -0.62
10 | CC(C)Cc1ccc(C(C)C(=O)O)cc1 (configuration not stated) [Ibuprofen Lysine] | 3.98 | -0.7 | -0.17 | -3.65 | -4.01 | -0.77 | -4.66 | -0.13 | -1.49 | -0.36 | -3.01 | -2.47 | -1.27 | – | – | -2.64
11 | O=C(C1CCCCC1)N1CC(=O)N2CCc3ccccc3C2C1 (configuration not stated) [Praziquantel] | -0.09 | 0.19 | 0.31 | 0.5 | 0.75 | 0.34 | 0.1 | -0.41 | 0.47 | -1.06 | -0.37 | 0.43 | 0.11 | -0.1 | -0.5 | -0.36
12 | CC(C)(C)C1CCC(CC2=C(O)c3ccccc3C(=O)C2=O)CC1 (configuration not stated) [Buparvaquone] | – | 2.2 | 0.5 | -0.95 | 0.03 | 0.78 | 0.54 | -0.13 | 0.03 | 0.05 | 0.83 | – | 0.04 | -0.05 | – | -0.75
13 | NC[C@@H]1O[C@H](O[C@H]2[C@@H](O)[C@H](O[C@@H]3[C@@H](O)[C@H](N)C[C@H](N)[C@H]3O[C@H]3O[C@H](CN)[C@@H](O)[C@H](O)[C@H]3N)O[C@@H]2CO)[C@H](N)[C@@H](O)[C@@H]1O [Neomycin sulfate] | 0.99 | -0.79 | 0.21 | 0.07 | 0.11 | -0.12 | -1.35 | -0.31 | -0.36 | -0.3 | -1.64 | -0.31 | 0.16 | 0.56 | -1.14 | -0.31
14 | CC(=O)N[C@H]1[C@H]([C@H](O)[C@H](O)CO)OC(C(=O)O)=C[C@@H]1NC(=N)N [Zanamivir] | – | 0.82 | 1.27 | -1.03 | -0.15 | 1.52 | -0.2 | 1.66 | 0.56 | 0.19 | 0.23 | 0.82 | 0.38 | 0.63 | 0.87 | -0.41
